Assay outcomes (PubChem BioAssay)
OPRM1-OPRD1 inv – inverse agonists of MOR-DOR heterodimerization, primary screen, cell-based, luminescence. Mu-type opioid receptor (Homo sapiens) + Delta-type opioid receptor (Homo sapiens), …. inhibition, % at 9.3 µM. cell-based MOR-DOR heterodimer luminescence, inverse agonism. actives 0.21% (n = 340,000). AID 504357, 2011; in the data active = inhibition above about 22%, passing the limit was not always enough;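 note: 0% = cells with DMSO and 100% = wells without cells with DMSO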
MOR-DOR ag-1 – agonists of OPRM1-OPRD1 heterodimerization, primary screen, cell-based, luminescence; Mu-type opioid receptor (Homo sapiens) + Delta-type opioid receptor (Homo sapiens), …; cells; activation, % at 9.3 µM; actives 0.3% (n = 340,000); AID 504326, 2011;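 note: 0% = vehicle-treated cells and 100% = reference agonist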
HTR5A ag – HTR5A agonists in luminescence cell assay, primary screen, counter-screen for OPRM1-OPRD1 heterodimer agonist project, full-deck HTS | activation, % at 9.3 µM | cell-based | AID 504692, 2011 | actives 0.61% (n = 340,000); in the data active = activation mostly above about 9.5%, no sharp cut-off; inactive = mostly below about 7.6%;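 note: 0% = cells with vehicle only and 100% = reference agonist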
Target sequence (P47898 whole entry, looked up): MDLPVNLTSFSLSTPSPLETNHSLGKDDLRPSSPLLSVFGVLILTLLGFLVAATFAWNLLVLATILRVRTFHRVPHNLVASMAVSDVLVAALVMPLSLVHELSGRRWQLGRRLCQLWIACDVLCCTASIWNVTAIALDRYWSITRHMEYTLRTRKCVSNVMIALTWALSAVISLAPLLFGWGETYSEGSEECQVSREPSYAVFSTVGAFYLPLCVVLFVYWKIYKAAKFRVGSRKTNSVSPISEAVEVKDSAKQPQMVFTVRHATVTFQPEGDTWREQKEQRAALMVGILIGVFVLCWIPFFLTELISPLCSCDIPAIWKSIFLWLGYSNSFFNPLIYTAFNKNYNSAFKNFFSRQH
HTR5A inv ag – HTR5A inverse agonists in luminescence cell assay, primary screen, counter-screen for OPRM1-OPRD1 heterodimer inverse agonist project, full-deck HTS. 5-hydroxytryptamine receptor 5A (Homo sapiens), P47898. HTR5A cell line, inverse agonism. inhibition, % at 9.3 µM. actives 0.083% (n = 340,000). AID 504634, 2011; in the data active = inhibition mostly above about 23%, no sharp cut-off; inactive = mostly below about 18%;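 note: 0% = cells with DMSO and 100% = no-cell wells with DMSO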
MOR-DOR ag-2 – OPRM1-OPRD1 heterodimerization promoters, counter-screen for HTR5A agonist project, cell-based, luminescence; U2OS counter-screen cells, complementation luminescence, 3 h; activation, % at 9.3 µM; AID 504913, 2011; shares compounds with HTR5A ag; actives 13% (n = 800)
HTR5A ag confirm – HTR5A agonists, retest of hits, confirmation, cell-based, luminescence; shares compounds with HTR5A ag; actives 17% (n = 800); HTR5A agonist cell assay; activation, % at 9.3 µM; AID 504915, 2011; in the data active = activation above about 17%;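 note: 0% = cells with vehicle only and 100% = full reference agonist response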
Starred values were filed as active, the others as inactive. An excerpt weighted towards active compounds, which were near 1.1% of everything screened. Cut-off read from the data, not from the text of the source, unless noted: active = activation above about 18%; inactive = the rest.

`COc1cccc(OCc2cc(C3Nc4ccccc4C(=O)N3Cc3ccco3)ccc2OC)c1` (stereo not drawn) gave OPRM1-OPRD1 inv 10.0, MOR-DOR ag-1 -1.7, HTR5A ag 1.1 and HTR5A inv ag -0.7.
`COc1ccccc1NCC(=O)N/N=C/c1sccc1C` gave OPRM1-OPRD1 inv -16.0, MOR-DOR ag-1 3.0, HTR5A ag 26.2*, HTR5A inv ag -73.5, MOR-DOR ag-2 1.8 and HTR5A ag confirm 6.0.
`Cc1ccc(N/N=C/c2ccncc2)cc1` gave OPRM1-OPRD1 inv 31.4, MOR-DOR ag-1 -6.1, HTR5A ag -0.7 and HTR5A inv ag 2.4.
Cc1cc(N2CCN(C(=O)/C=C/C(=O)O)CC2)c2ccccc2n1 was read as OPRM1-OPRD1 inv -5.3, MOR-DOR ag-1 1.0, HTR5A ag 15.2*, HTR5A inv ag -55.7, MOR-DOR ag-2 1.4 and HTR5A ag confirm -0.2.
Screening CC(=O)N1CCc2c(sc(NC(=O)C3COc4ccccc4O3)c2C(N)=O)C1 (stereo not drawn) returned OPRM1-OPRD1 inv 4.8, MOR-DOR ag-1 -0.9, HTR5A ag 38.5*, HTR5A inv ag -138.0, MOR-DOR ag-2 0.0 and HTR5A ag confirm 49.3*.
Screening Cc1nc2sccn2c(=O)c1S(=O)(=O)Nc1cccc(Cl)c1C returned OPRM1-OPRD1 inv 17.8, MOR-DOR ag-1 -3.2, HTR5A ag 1.1 and HTR5A inv ag 3.5.
COc1ccc(C2C(C(=O)c3ccc(C)o3)=C(O)C(=O)N2Cc2cccnc2)cc1 (stereo not drawn) was read as OPRM1-OPRD1 inv 14.3, MOR-DOR ag-1 -2.3, HTR5A ag 14.6*, HTR5A inv ag 5.5, MOR-DOR ag-2 181.9* and HTR5A ag confirm 3.8.
For COC(=O)c1ccc(NC(=S)N2CCCC2)cc1 the results were OPRM1-OPRD1 inv 10.7, MOR-DOR ag-1 -2.1, HTR5A ag 5.1 and HTR5A inv ag -22.5.
For O=C(COC(=O)/C=C/c1ccc(C(F)(F)F)cc1)NC(=O)NCc1ccco1 the results were OPRM1-OPRD1 inv -2.3, MOR-DOR ag-1 0.6, HTR5A ag 19.6*, HTR5A inv ag -47.7, MOR-DOR ag-2 119.4* and HTR5A ag confirm 0.9.
CC(=O)N(C)c1ccc(NC(=S)Nc2ccccc2)cc1 was read as OPRM1-OPRD1 inv 6.5, MOR-DOR ag-1 -1.3, HTR5A ag -0.7 and HTR5A inv ag 1.7.
`O=S(=O)(NCc1ccccc1)c1ccc(S(=O)(=O)N2CCCCC2)cc1` gave OPRM1-OPRD1 inv -0.1, MOR-DOR ag-1 0.0, HTR5A ag 4.3 and HTR5A inv ag -14.1.
CCN1CCc2c(sc(NC(=O)C3COc4ccccc4O3)c2C(N)=O)C1 (stereo not drawn) was read as OPRM1-OPRD1 inv 12.8, MOR-DOR ag-1 -2.5, HTR5A ag 14.8*, HTR5A inv ag -43.8, MOR-DOR ag-2 -2.5 and HTR5A ag confirm -1.5.
Screening O=C(OCCC12CC3CC(CC(C3)C1)C2)c1ccc(NCc2cc(O)ccc2O)cc1 returned OPRM1-OPRD1 inv -13.9, MOR-DOR ag-1 2.9, HTR5A ag 15.2*, HTR5A inv ag -58.2, MOR-DOR ag-2 5.5 and HTR5A ag confirm 5.6.
For O=C(CN1N=C(c2ccccc2)CCC1=O)NCCN1CCc2ccccc2C1 the results were OPRM1-OPRD1 inv 7.4, MOR-DOR ag-1 -1.7, HTR5A ag 4.9 and HTR5A inv ag -16.3.
CCOc1cc(/C=N/NC(=O)c2cc(C3CC3)[nH]n2)ccc1O was read as OPRM1-OPRD1 inv -2.9, MOR-DOR ag-1 0.4, HTR5A ag 0.7 and HTR5A inv ag -1.8.
For O=C(Nc1cccc(Cl)c1)NC1(C(=O)NCc2cccs2)CCCCC1 the results were OPRM1-OPRD1 inv -104.9, MOR-DOR ag-1 17.8, HTR5A ag 13.6 and HTR5A inv ag -8.6.
